Laboratory results as given in PubChem BioAssay (EPA / NIEHS).
Inconclusive results are not listed. Where a structure was tested more than once in an assay, its records may differ in their call. Calls of active or inactive are those of the source. Rule for the calls: active = hit-call score of the fitted dose curve at least 0.9, where 1 is the maximum; inconclusive = response in the unintended direction; inactive = score below 0.9.

Tested on: not listed separately
Test: ATG_M_06_TRANS: Attagene TRANS-FACTORIAL HepG2 Assay for M06 Transcription Factor (Internal Marker) (AID 2282983);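 for AC50: potency for rise in reporter mRNA above DMSO baseline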;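 for outcome: reporter transcript level by RT-PCR then capillary electrophoresis fluorescence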
Details: HepG2 Attagene TRANS M06 internal marker reporter
Procedure, shortened: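 HepG2 cells transiently transfected with GAL4-UAS multiple reporter units, dosed 24 h. Reporter RNA reverse-transcribed, PCR-amplified, 6-FAM-labeled, HpaI-digested and quantified by capillary electrophoresis; this internal-marker signal fitted upward relative to DMSO.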

Q: With `N#CN=C(N)N` as the compound, how does the outcome read?
A: inactive

Q: With `CCc1ccccc1C` as the compound, how does the outcome read?
A: inactive

Q: For `CCNc1nc(NC(C)(C)C)nc(SC)n1`, which outcome is on record?
A: inactive

Q: For `CC(C)(C)CC(C)(C)c1ccc(O)cc1`, which outcome is on record?
A: inactive

Q: For `CC(=O)[O][Hg][c]1ccccc1`, which outcome is on record?
A: inactive

Q: With `CCOP(OCC)OCC` as the compound, how does the outcome read?
A: inactive

Q: Which outcome does the source give for `O=C(O)C(F)(F)C(F)(F)C(F)(F)C(F)(F)C(F)(F)C(F)(F)F` here?
A: inactive

Q: For `CN(C)N=O`, which outcome is on record?
A: inactive

Q: For `CCN(CC)C(=O)Cl`, which outcome is on record?
A: inactive

Q: With `CC1(C)CCC(Cc2ccc(Cl)cc2)C1(O)Cn1cncn1` (centres undefined) as the compound, how does the outcome read?
A: inactive

Q: Which outcome does the source give for `O=C1CCCN1` here?
A: inactive

Q: With `Clc1ccc(C2(Cn3cncn3)CC(Br)CO2)c(Cl)c1` (centres undefined) as the compound, how does the outcome read?
A: inactive

Q: For `CC(C)(c1ccccc1)c1ccc(O)c(C(C)(C)c2ccccc2)c1`, which outcome is on record?
A: inactive

Q: Which outcome does the source give for `c1cc[c]([Hg][c]2ccccc2)cc1` here?
A: inactive

Q: For `O=C(Cl)c1ccc(Cl)cc1`, which outcome is on record?
A: inactive

Q: Which outcome does the source give for `C[C@@H]1C[C@@H]([C@H](O)CC2CC(=O)NC(=O)C2)C(=O)[C@@H](C)C1` here?
A: inactive

Q: For `O=C1C2(Cl)C3(Cl)C4(Cl)C(Cl)(Cl)C5(Cl)C3(Cl)C1(Cl)C5(Cl)C24Cl` (centres undefined), which outcome is on record?
A: inactive

Q: For `ClCc1cccnc1`, which outcome is on record?
A: inactive

Q: Which outcome does the source give for `ClC1(Cl)C2(Cl)C3(Cl)C4(Cl)C(Cl)(Cl)C5(Cl)C3(Cl)C1(Cl)C5(Cl)C24Cl` (centres undefined) here?
A: inactive

Q: For `ClC1=C(Cl)[C@]2(Cl)[C@@H]3[C@@H](Cl)[C@@H](Cl)C[C@@H]3[C@@]1(Cl)C2(Cl)Cl`, which outcome is on record?
A: inactive

Q: With `CN(C)P(=O)(N(C)C)N(C)C` as the compound, how does the outcome read?
A: inactive

Q: With `O=C(O)C(F)(F)C(F)(F)C(F)(F)C(F)(F)C(F)(F)C(F)(F)C(F)(F)C(F)(F)C(F)(F)C(F)(F)F` as the compound, how does the AC50 read?
A: 129 µM (active)

Q: Which outcome does the source give for `CC(C)c1ccc(CO)cc1` here?
A: inactive

Q: With `CCC(C)c1cccc(C(C)CC)c1O` (centres undefined) as the compound, how does the outcome read?
A: inactive

Q: Which outcome does the source give for `COC[C@H](C)N(C(=O)CCl)c1c(C)csc1C` here?
A: inactive

Q: With `Oc1cccc2cccnc12` as the compound, how does the outcome read?
A: inactive

Q: With `CC(C)C1CCC(Cc2ccc(Cl)cc2)C1(O)Cn1cncn1` (centres undefined) as the compound, how does the outcome read?
A: inactive

Tested on: not listed separately
Test: ATG_M_32_TRANS: Attagene TRANS-FACTORIAL HepG2 Assay for M32 Transcription Factor (Internal Marker) (AID 2282984);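 note: transcript level of a background control reporter unit measured by RT-PCR and capillary electrophoresis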
Details: HepG2 Attagene TRANS M32 internal marker reporter
Procedure, shortened: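 HepG2 cells transiently transfected with multiple GAL4-UAS reporter transcription units, dosed for 24 hours; reporter mRNA quantified by RT-PCR, 6-FAM primer extension, HpaI digestion and capillary electrophoresis. Gain-of-signal fitted versus DMSO baseline; internal background-control marker.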

Q: For `N#CN=C(N)N`, which outcome is on record?
A: inactive

Q: For `CCC(=O)C(CC(C)N(C)C)(c1ccccc1)c1ccccc1` (centres undefined), which outcome is on record?
A: inactive

Q: Which outcome does the source give for `CCc1ccccc1C` here?
A: inactive

Q: Which outcome does the source give for `CCNc1nc(NC(C)(C)C)nc(SC)n1` here?
A: inactive

Q: With `CC(C)(C)CC(C)(C)c1ccc(O)cc1` as the compound, how does the outcome read?
A: inactive

Q: With `C=C(C)C#N` as the compound, how does the outcome read?
A: inactive

Q: For `O=C(O)C(F)(F)C(F)(F)C(F)(F)C(F)(F)C(F)(F)C(F)(F)F`, which outcome is on record?
A: inactive

Q: With `CCC(C)(C)c1ccc(O)c(C(C)(C)CC)c1` as the compound, how does the outcome read?
A: inactive

Q: With `CCN(CC)C(=O)Cl` as the compound, how does the outcome read?
A: inactive

Q: For `CC1(C)CCC(Cc2ccc(Cl)cc2)C1(O)Cn1cncn1` (centres undefined), which outcome is on record?
A: inactive

Q: Which outcome does the source give for `COS(=O)(=O)c1ccc(C)cc1` here?
A: inactive

Q: Which outcome does the source give for `Clc1ccc(C2(Cn3cncn3)CC(Br)CO2)c(Cl)c1` (centres undefined) here?
A: inactive

Q: For `CC(=O)OC(c1ccccc1)C(Cl)(Cl)Cl` (centres undefined), which outcome is on record?
A: inactive

Q: For `c1cc[c]([Hg][c]2ccccc2)cc1`, which outcome is on record?
A: inactive

Q: With `O=C(Cl)c1ccc(Cl)cc1` as the compound, how does the outcome read?
A: inactive

Q: For `C[C@@H]1C[C@@H]([C@H](O)CC2CC(=O)NC(=O)C2)C(=O)[C@@H](C)C1`, which outcome is on record?
A: inactive

Q: With `O=C1C2(Cl)C3(Cl)C4(Cl)C(Cl)(Cl)C5(Cl)C3(Cl)C1(Cl)C5(Cl)C24Cl` (centres undefined) as the compound, how does the outcome read?
A: inactive

Q: Which outcome does the source give for `Cl/C=C\C[N+]12CN3CN(CN(C3)C1)C2` here?
A: inactive

Q: With `ClCc1cccnc1` as the compound, how does the outcome read?
A: inactive

Q: For `ClC1=C(Cl)[C@]2(Cl)[C@@H]3[C@@H](Cl)[C@@H](Cl)C[C@@H]3[C@@]1(Cl)C2(Cl)Cl`, which outcome is on record?
A: inactive

Q: For `CN(C)P(=O)(N(C)C)N(C)C`, which outcome is on record?
A: inactive

Q: Which outcome does the source give for `CCN1CCC2(CC1)COc1cc3c(cc12)N(C(=O)c1ccc(-c2ccc(-c4nnc(C)o4)cc2C)cc1)CC3` here?
A: inactive

Q: Which outcome does the source give for `O=C(O)C(F)(F)C(F)(F)C(F)(F)C(F)(F)C(F)(F)C(F)(F)C(F)(F)C(F)(F)C(F)(F)C(F)(F)F` here?
A: inactive

Q: Which outcome does the source give for `CC(C)c1ccc(CO)cc1` here?
A: inactive

Q: For `CCC(C)c1cccc(C(C)CC)c1O` (centres undefined), which outcome is on record?
A: inactive

Q: With `O=C(c1ccccc1)C(Cl)Cl` as the compound, how does the outcome read?
A: inactive

Q: For `COC[C@H](C)N(C(=O)CCl)c1c(C)csc1C`, which outcome is on record?
A: inactive

Q: With `CC(C)C1CCC(Cc2ccc(Cl)cc2)C1(O)Cn1cncn1` (centres undefined) as the compound, how does the outcome read?
A: inactive

Target: Nuclear receptor subfamily 4 group A member 2 (Homo sapiens) (UniProt P43354)
Test: ATG_NURR1_TRANS: Attagene TRANS-FACTORIAL HepG2 Assay for human Nuclear Receptor Related Protein 1 (NURR1) (AID 2282985)
Details: HepG2 Attagene TRANS reporter, mRNA readout
Procedure, shortened: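 HepG2 cells transiently transfected with GAL4-UAS reporter units and chimeric NR-Gal4 constructs; chemical exposure 24 h. Reporter mRNA quantified by RT-PCR, fluorescent labelling and capillary electrophoresis; gain of signal fitted relative to DMSO baseline.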

Nuclear receptor subfamily 4 group A member 2 (Homo sapiens), sequence (P43354 whole entry, looked up): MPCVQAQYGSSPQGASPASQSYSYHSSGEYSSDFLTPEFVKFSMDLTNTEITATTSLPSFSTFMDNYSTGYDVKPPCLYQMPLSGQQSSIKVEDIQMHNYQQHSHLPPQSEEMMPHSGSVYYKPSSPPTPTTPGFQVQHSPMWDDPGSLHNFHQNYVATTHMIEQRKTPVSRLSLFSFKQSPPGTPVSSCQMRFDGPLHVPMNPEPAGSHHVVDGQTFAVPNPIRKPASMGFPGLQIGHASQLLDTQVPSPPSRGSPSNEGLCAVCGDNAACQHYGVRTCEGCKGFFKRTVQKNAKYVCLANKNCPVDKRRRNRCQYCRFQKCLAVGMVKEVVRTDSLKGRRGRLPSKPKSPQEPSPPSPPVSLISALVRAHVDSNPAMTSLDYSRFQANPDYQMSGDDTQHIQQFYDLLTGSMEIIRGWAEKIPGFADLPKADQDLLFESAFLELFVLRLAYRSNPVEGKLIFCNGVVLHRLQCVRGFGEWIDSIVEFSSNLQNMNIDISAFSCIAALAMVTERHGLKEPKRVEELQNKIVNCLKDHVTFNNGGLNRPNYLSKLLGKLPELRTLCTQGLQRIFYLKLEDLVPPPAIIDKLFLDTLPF

Q: With `N#CN=C(N)N` as the compound, how does the outcome read?
A: inactive

Q: For `CCNc1nc(NC(C)(C)C)nc(SC)n1`, which outcome is on record?
A: inactive

Q: With `CC(C)(C)CC(C)(C)c1ccc(O)cc1` as the compound, how does the outcome read?
A: inactive

Q: With `CCOP(OCC)OCC` as the compound, how does the outcome read?
A: inactive

Q: For `Fc1ccc(C2(Cn3cncn3)OC2c2ccccc2Cl)cc1` (centres undefined), which outcome is on record?
A: inactive

Q: For `O=C(O)C(F)(F)C(F)(F)C(F)(F)C(F)(F)C(F)(F)C(F)(F)F`, which outcome is on record?
A: inactive

Q: For `CCC(C)(C)c1ccc(O)c(C(C)(C)CC)c1`, which AC50 is on record?
A: 33.4 µM (active)

Q: With `CN(C)N=O` as the compound, how does the outcome read?
A: inactive

Q: For `CC1(C)CCC(Cc2ccc(Cl)cc2)C1(O)Cn1cncn1` (centres undefined), which outcome is on record?
A: inactive

Q: With `COS(=O)(=O)c1ccc(C)cc1` as the compound, how does the outcome read?
A: inactive

Q: Which outcome does the source give for `Clc1ccc(C2(Cn3cncn3)CC(Br)CO2)c(Cl)c1` (centres undefined) here?
A: inactive

Q: Which outcome does the source give for `CC(=[OH+])/C=C(/C)[O-].CC(=[OH+])/C=C(/C)[O-].CC(=[OH+])/C=C(/C)[O-].[Fe]` here?
A: inactive

Q: With `CC(C)(c1ccccc1)c1ccc(O)c(C(C)(C)c2ccccc2)c1` as the compound, how does the outcome read?
A: inactive

Q: For `c1cc[c]([Hg][c]2ccccc2)cc1`, which outcome is on record?
A: inactive

Q: With `C[C@@H]1C[C@@H]([C@H](O)CC2CC(=O)NC(=O)C2)C(=O)[C@@H](C)C1` as the compound, how does the outcome read?
A: inactive

Q: What does the source list for `O=C1C2(Cl)C3(Cl)C4(Cl)C(Cl)(Cl)C5(Cl)C3(Cl)C1(Cl)C5(Cl)C24Cl` (centres undefined)?
A: AC50: 18.9 µM (active); outcome: inactive

Q: With `Cl/C=C\C[N+]12CN3CN(CN(C3)C1)C2` as the compound, how does the outcome read?
A: inactive

Q: For `ClCc1cccnc1`, which outcome is on record?
A: inactive

Q: Which outcome does the source give for `ClC1(Cl)C2(Cl)C3(Cl)C4(Cl)C(Cl)(Cl)C5(Cl)C3(Cl)C1(Cl)C5(Cl)C24Cl` (centres undefined) here?
A: inactive

Q: For `O=C(O)C(F)(F)C(F)(F)C(F)(F)C(F)(F)C(F)(F)C(F)(F)C(F)(F)C(F)(F)C(F)(F)C(F)(F)F`, which outcome is on record?
A: inactive

Q: With `CCC(C)c1cccc(C(C)CC)c1O` (centres undefined) as the compound, how does the AC50 read?
A: 33.4 µM (active)

Q: Which outcome does the source give for `O=C(c1ccccc1)C(Cl)Cl` here?
A: inactive

Q: With `COC[C@H](C)N(C(=O)CCl)c1c(C)csc1C` as the compound, how does the outcome read?
A: inactive
